Measurements reported in PubChem BioAssay (NCATS).
Values joined by “and” are separate entries in the source; they are usually repeats but may differ in a detail not shown here. Equal values may be shown once. Inconclusive results are not listed. Active and inactive are the calls of the source. Calls come from the whole dose curve; as a rule, active = well fitted curve in the direction sought with a large enough effect; inconclusive = small, poorly fitted or top-dose-only effect, or another doubt; inactive = no such curve, though single readings can be large; an effect the other way counts as inactive or inconclusive.

Key:
[1] = system: Zika virus NS2B-NS3 protease (unlinked complex); assay: Primary screen GU Rhodamine qHTS for Zika virus inhibitors: Unlinked NS2B-NS3 protease assay (AID 1347159); note: % is set by controls: 0 for no effect and ±100 for the full control effect; nearly all actives have a fitted effect of over 60% in size
How it was run: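 Noncovalent NS2B hydrophilic domain/NS3 protease complex (25 nM final) in 10 mM Tris-HCl pH 8.0, 0.01% Tween 20, preincubated 15 min with compounds (up to 114 microM), then 1.5 microM Rhodamine110 substrate. Fluorescence change over 15 min fitted to 4-parameter Hill.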

[2] = system: Zika virus NS2B-NS3 protease (linked construct); assay: Primary screen NINDS Rhodamine qHTS for Zika virus inhibitors (AID 1347160); note: nearly all actives have a fitted effect of over 55% in size; note: potency is the fitted concentration of half-maximal effect
How it was run: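 Purified NS2B-NS3 protease with the NS2B hydrophilic domain joined by a flexible linker (25 nM) in 10 mM Tris-HCl pH 8.0, 0.01% Tween 20, preincubated 15 min at RT with compound; Rhodamine110 peptide substrate 1.5 µM; fluorescence change over 15 min; 4-parameter Hill fit.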

[3] = Vero cells viability qHTS for Zika virus inhibitors (AID 1347167); note: % is set by controls: 0 for no effect and ±100 for the full control effect
How it was run: (§1)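 Compounds were tested in concentration series on cells grown in DMEM containing 4% FBS. After 24 to 48 hours, cellular ATP was measured by luminescence with CellTiter Glo.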

[4] = HepG2 cells viability qHTS for Zika virus inhibitors (AID 1347168); note: % is set by controls: 0 for no effect and ±100 for the full control effect
How it was run: as §1

[5] = Tertiary RLuc qRT-PCR qHTS assay for Zika virus inhibitors (AID 1347169); note: top concentration of the series differs between compounds; % is set by controls: 0 for no effect and ±100 for the full control effect; nearly all actives have a fitted effect of over 55% in size
How it was run: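 Vero cells (1,000 per well) plated overnight at 37 degrees C, treated with compound in DMSO, then infected with recombinant ZIKV-RLuc (Cambodian) at MOI 1-2 for 48-72 hrs. Live-cell Renilla luciferase substrate added; luminescence read after 1-1.5 hrs.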

[6] = qHTS to identify inhibitors of the type 1 interferon - major histocompatibility complex class I in skeletal muscle: primary screen against the NCATS LOPAC collection (AID 1347405);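 note: lytic HiBiT luminescence reporting HLA-B protein level; % is set by controls: 0 for no effect and ±100 for the full control effect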
How it was run: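 Immortalized human C25cl48 myoblasts with HiBiT knocked into endogenous HLA-B*08:01 were stimulated with 4.0 ng/ml IFN-beta and given compounds in a 7-point, 1:4.3 titration from 46 uM final; after 24 hrs, lytic HiBiT luminescence was read.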

[7] = qHTS for inhibitors of adenylyl cyclases using a fission yeast platform: a pilot screen against the NCATS LOPAC library (AID 1347410);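 note: plate controls were DMSO vehicle for no effect and DPI positive control for full effect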
How it was run: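 S. pombe CHP2027 (AC9-GNAS-PDE4D2) carrying a PKA-repressed fbp1-GFP reporter was exposed to LOPAC compounds (final up to 57 µM) for 18 h at 30C in the dark, in EMM with histidine, lysine and uracil; GFP gain-of-signal read by laser scanning cytometry.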

[8] = molecular target: Lysine-specific demethylase 5B (Homo sapiens) (UniProt Q9UGL1); assay: Optimization screen for KDM5B Histone Demethylases FDH coupled qHTS against the LOPAC library (AID 1347166); note: 0% is about no effect
Chain of Lysine-specific demethylase 5B (Homo sapiens) (Q9UGL1 whole entry, looked up): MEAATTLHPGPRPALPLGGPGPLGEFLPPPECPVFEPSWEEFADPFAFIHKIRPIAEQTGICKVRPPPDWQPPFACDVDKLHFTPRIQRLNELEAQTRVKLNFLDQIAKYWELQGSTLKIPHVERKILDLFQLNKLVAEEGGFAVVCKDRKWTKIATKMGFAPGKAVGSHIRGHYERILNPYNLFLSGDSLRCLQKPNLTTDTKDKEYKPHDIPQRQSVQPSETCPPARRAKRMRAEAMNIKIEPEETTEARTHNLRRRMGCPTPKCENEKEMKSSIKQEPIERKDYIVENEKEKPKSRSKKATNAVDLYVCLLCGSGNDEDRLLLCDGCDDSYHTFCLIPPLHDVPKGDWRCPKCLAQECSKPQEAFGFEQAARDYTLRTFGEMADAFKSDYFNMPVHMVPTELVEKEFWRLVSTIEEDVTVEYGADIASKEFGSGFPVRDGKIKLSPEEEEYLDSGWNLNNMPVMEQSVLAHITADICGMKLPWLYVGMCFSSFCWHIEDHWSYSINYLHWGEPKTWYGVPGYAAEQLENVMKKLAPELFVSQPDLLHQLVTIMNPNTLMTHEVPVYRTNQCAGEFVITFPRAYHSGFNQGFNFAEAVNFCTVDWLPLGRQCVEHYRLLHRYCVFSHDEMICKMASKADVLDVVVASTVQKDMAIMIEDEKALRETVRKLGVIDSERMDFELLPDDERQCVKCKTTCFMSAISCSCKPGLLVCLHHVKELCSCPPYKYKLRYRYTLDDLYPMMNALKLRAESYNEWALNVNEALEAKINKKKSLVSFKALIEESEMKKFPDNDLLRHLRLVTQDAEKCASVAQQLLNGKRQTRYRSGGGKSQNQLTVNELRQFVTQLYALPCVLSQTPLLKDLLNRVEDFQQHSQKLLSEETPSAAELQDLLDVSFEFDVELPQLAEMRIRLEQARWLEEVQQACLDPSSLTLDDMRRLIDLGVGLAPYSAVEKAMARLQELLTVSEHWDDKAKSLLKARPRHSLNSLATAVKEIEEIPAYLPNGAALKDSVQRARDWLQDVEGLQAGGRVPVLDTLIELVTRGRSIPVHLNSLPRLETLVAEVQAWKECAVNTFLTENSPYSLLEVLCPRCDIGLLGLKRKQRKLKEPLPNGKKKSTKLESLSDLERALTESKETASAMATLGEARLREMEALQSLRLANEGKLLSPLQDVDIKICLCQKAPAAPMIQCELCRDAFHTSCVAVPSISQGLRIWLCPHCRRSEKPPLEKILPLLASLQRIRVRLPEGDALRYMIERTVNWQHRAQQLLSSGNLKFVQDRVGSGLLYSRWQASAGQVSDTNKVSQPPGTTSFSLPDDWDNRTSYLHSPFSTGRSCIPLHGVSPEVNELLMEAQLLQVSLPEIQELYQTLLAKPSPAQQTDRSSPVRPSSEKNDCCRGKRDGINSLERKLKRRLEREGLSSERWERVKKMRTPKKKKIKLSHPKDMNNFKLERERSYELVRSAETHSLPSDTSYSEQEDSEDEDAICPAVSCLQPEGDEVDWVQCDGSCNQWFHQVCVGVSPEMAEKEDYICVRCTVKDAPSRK
How it was run: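 KDM5BDeltaAP (200nM final) preincubated 10 min with compound, then 12.5uM H3K4Me3, 25uM a-ketoglutarate, ascorbate, Fe(II), NAD+ and FDH added; 50mM HEPES pH 7.5, 0.01% Tween-20. NADH fluorescence (340/450 nm) change over 30 min, room temperature.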

[9] = qHTS to identify inhibitors of the type 1 interferon - major histocompatibility complex class I in skeletal muscle: primary screen against the NCATS Mechanism Interrogation Plate v5.0 (MIPE) Libary (AID 1347411);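 note: plate controls were vehicle for no effect and reference inhibitor for full effect; nearly all actives have a fitted effect of over 65% in size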
How it was run: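 Immortalized human C25cl48 myoblasts with HiBit knocked into endogenous HLA-B*08:01 were stimulated with 4.0 ng/ml IFN-beta and exposed to compounds (11-point 1:3 titration, top 46 uM final) for 24 hrs at 37 C; HiBiT lytic luminescence measured.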

[10] = Validation qHTS assay for inhibitors of Activation Induced Cytidine Deaminase (AID): UDG Counterscreen signal (AID 1347427); note: 0% is about no effect
How it was run: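 Counterscreen read of UDG activity (2 U/mL, 4/3x) in the FRET deamination format with AID (1 uM, 4/3x), DJC20/DJC23 substrates (250 nM, 4x), 4 h at room temperature. NaOH stop, fluorescence at 560 ex/665 em.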

[11] = molecular target: Single-stranded DNA cytosine deaminase (Homo sapiens) (UniProt Q9GZX7); assay: Validation qHTS assay for inhibitors of Activation Induced Cytidine Deaminase (AID): AID signal (AID 1347429); note: % is set by controls: 0 for no effect and ±100 for the full control effect
Chain of Single-stranded DNA cytosine deaminase (Homo sapiens) (Q9GZX7 whole entry, looked up): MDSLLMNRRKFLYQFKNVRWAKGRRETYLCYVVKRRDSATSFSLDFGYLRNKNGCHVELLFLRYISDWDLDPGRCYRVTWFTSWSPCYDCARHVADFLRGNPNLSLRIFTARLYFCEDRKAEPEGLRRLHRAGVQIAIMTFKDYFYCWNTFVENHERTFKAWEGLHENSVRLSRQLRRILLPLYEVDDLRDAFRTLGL
How it was run: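 AID and UDG were combined and compounds added at final up to 114 uM, then DJC20/DJC23 FRET substrate was added for 4 hr at room temperature. NaOH was then added for 30 min before fluorescence was read at 540/590 nm.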

[12] = Primary qHTS for inhibitors of La Crosse Virus (LACV) - induced cell death in SH-SY5Y cells (AID 1508616);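 note: top concentration of the series differs between compounds; 0% = infected DMSO wells and 100% = uninfected DMSO wells; higher means more rescue of cells from virus-induced death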
How it was run: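 Luminescent ATP readout (ATPLite 1step, 5 min room temperature) measured rescue from LACV-induced death after 6 days of infection at 0.01 MOI; normalized to infected DMSO wells and uninfected DMSO wells.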

[13] = qHTS to identify inhibitors of the type 1 interferon - major histocompatibility complex class I in skeletal muscle: primary screen against the NCATS Pharmaceutical Collection (AID 1347407)
How it was run: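 Immortalized human myoblasts (C25cl48) with HiBiT knocked into endogenous HLA-B*08:01 were stimulated with 4 ng/ml IFN-beta and treated with compounds (8-point, 1:5, top 46 uM final) for 24 h at 37 C; HiBiT lytic luminescence read.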

[14] = molecular target: Protein phosphatase 1D (Homo sapiens) (UniProt O15297); assay: RapidFire Mass Spectrometry qHTS Assay for Modulators of WT P53-Induced Phosphatase 1 (WIP1) (AID 1347424);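 note: amount of dephosphorylated VEPPL-S-QETFS peptide product formed by WIP1; series mostly up to about 63 µM; plate controls were DMSO wells for no effect and GSK830371 inhibitor control at 10 µM for full effect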
Chain of Protein phosphatase 1D (Homo sapiens) (O15297 whole entry, looked up): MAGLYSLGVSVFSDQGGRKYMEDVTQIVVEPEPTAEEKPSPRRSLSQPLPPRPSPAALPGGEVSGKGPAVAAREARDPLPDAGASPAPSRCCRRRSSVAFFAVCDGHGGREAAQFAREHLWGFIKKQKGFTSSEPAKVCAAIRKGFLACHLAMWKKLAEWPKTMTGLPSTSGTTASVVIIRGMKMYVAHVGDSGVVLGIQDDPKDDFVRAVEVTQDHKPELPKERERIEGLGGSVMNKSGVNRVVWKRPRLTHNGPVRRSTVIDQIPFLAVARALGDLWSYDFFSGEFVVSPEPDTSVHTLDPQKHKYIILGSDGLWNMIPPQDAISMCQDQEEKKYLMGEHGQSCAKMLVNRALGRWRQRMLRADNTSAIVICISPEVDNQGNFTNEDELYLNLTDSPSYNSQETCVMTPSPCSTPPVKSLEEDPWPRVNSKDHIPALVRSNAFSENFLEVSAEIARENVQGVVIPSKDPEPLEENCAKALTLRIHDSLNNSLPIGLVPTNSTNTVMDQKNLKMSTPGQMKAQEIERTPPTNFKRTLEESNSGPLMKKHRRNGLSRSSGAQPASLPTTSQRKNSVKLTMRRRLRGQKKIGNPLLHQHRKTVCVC
How it was run: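 10 nM WIP1 + cpd, 1 h RT; + 2 uM VEPPL-pS-QETFS, 5 min RT; stop 0.5% formic acid; labelled product standard 1 uM; RapidFire MS. Buffer 50 mM Tris pH 7.5, 30 mM MgCl2, 1 mM TCEP.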

[15] = molecular target: Protein phosphatase 1D (Homo sapiens) (UniProt O15297); assay: Rhodamine-PBP qHTS Assay for Modulators of WT P53-Induced Phosphatase 1 (WIP1) (AID 1347425); note: % of control where 0% means no effect
How it was run: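 WIP1 (5 nM final) was preincubated with compound for 1 hour at room temperature. It then dephosphorylated 10 uM VEPPL-pS-QETFS peptide in Tris-HCl pH 7.5 with 30 mM MgCl2. Released Pi was detected by 10 uM Rh-PBP fluorescence (ex 525/em 598 nm) read at 1-min intervals for 11 min, as delta f1 - f0.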

[16] = ZIKV-mCherry secondary qHTS for Zika virus inhibitors (AID 1347158); note: top concentration of the series differs between compounds
How it was run: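 Vero cells, 5,000/well, plated overnight at 37 °C, then compound added and infected with recombinant ZIKV-mCherry at MOI 1 for 48-72 h. PFA-fixed, Hoechst nuclear stain, high-content imaging; cells with mCherry intensity above 450 RFU scored infected, reported as percent infection.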

[17] = Confirmatory screen NINDS Rhodamine qHTS for Zika virus inhibitors (AID 1347161); note: potency is the fitted concentration of half-maximal effect; nearly all actives have a fitted effect of over 60% in size
How it was run: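 Kinetic fluorescence (Ex 480 nm, Em 540 nm) over 15 min with 1.5 microM Rhodamine110 peptide and 25 nM linked protease.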

[18] = system: Zika virus NS2B-NS3 protease (linked); assay: 384 well plate NINDS AMC confirmatory qHTS for Zika virus inhibitors (AID 1347163); note: nearly all actives have a fitted effect of over 50% in size; note: potency is the fitted concentration of half-maximal effect;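 for activity change, negative = inhibition: fluorescence of AMC released from Ac-VKTGKR-AMC peptide cleaved by the protease; top concentration of the series differs between compounds; 0% = no-inhibitor control and -100% = no-enzyme control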
How it was run: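 Linked protease 5/30/60 nM final; cpds up to 1 mM final, ~15 min preinc. Substrate Ac-VKTGKR-AMC 30 microM final. RT, dark, 25 min; FI ex 355/em 460; normalized to no-enzyme/no-inhibitor ctrls.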

[19] = system: Zika virus NS2B-NS3 protease (linked construct); assay: 384 well plate NINDS Rhodamine confirmatory qHTS for Zika virus inhibitors (AID 1347164);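 note: fluorescence from protease cleavage of Ac-LKRR-rhodamine 110 substrate; potency is the fitted concentration of half-maximal effect; nearly all actives have a fitted effect of over 65% in size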
How it was run: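 Linked protease at a final 5 nM, 30 nM or 60 nM was preincubated ~15 min with compounds, then given 10 microM Ac-LKRR-Rhodamine 110. Fluorescence (ex 485/em 538 nm) after 25 min in the dark at room temperature.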

CN(C)C(=O)[C@H](O)[C@H](Cc1ccccc1)NC(=O)c1cc2cc(Cl)ccc2[nH]1
inactive: Potency [1] | Potency [2] | Potency [3] | Potency [4] | Potency [5] | Potency [6] | outcome [7]

COc1ccccc1N1CCN(CCN(C(=O)C2CCCCC2)c2ccccn2)CC1
inactive: Potency [1] | Potency [2] | outcome [8] | Potency [6] | outcome [7] | Potency [9] | Potency [10] | outcome [11] | Potency [12]

CC(C)c1nc(CN(C)C(=O)N[C@H](C(=O)N[C@@H](Cc2ccccc2)C[C@H](O)[C@H](Cc2ccccc2)NC(=O)OCc2cncs2)C(C)C)cs1
inactive: Potency [1] | Potency [2] | Potency [13] | Potency [14] | outcome [15] | Potency [12]

CN(c1nccc(=O)[nH]1)C1CCN(c2nc3ccccc3n2Cc2ccc(F)cc2)CC1
inactive: Potency [2] | Potency [13] | Potency [14] | outcome [15] | Potency [12]

N[C@@H](Cc1cc(I)c(Oc2cc(I)c(O)c(I)c2)c(I)c1)C(=O)O
active: Potency [2] 6.31 µM | Potency [17] 9.67 µM and 12.6 µM | Potency [19] 10 µM
inactive: Potency [16] | Potency [18] | Potency [3] | activity change, negative = inhibition [5] -3.48% [at 0.566 µM] | Potency [13] | Potency [9] | outcome [15] | Potency [12]

Cc1ccc(Nc2nccc(N(C)c3ccc4c(C)n(C)nc4c3)n2)cc1S(N)(=O)=O
inactive: Potency [1] | Potency [2] | Potency [14] | outcome [15] | Potency [12]

CC(C)c1ccc2c(c1)c(SC(C)(C)C)c(CC(C)(C)C(=O)O)n2Cc1ccc(Cl)cc1
inactive: outcome [8] | Potency [4] | outcome [7] | Potency [10] | outcome [11]
active: Potency [17] 1.56 µM | Potency [18] 14.1 µM | Potency [19] 14.1 µM

Cc1cc2c(s1)Nc1ccccc1N=C2N1CCN(C)CC1
inactive: Potency [1] | Potency [2] | Potency [13] | Potency [14] | outcome [15] | Potency [12]

COc1ccc(C2(C#N)CCC(C(=O)O)CC2)cc1OC1CCCC1 (stereo not given)
inactive: Potency [1] | Potency [2] | Potency [9]

COc1ccc2cc([C@H](C)C(=O)O)ccc2c1
inactive: Potency [1] | Potency [2] | outcome [8] | Potency [6] | outcome [7] | Potency [14] | outcome [15] | Potency [10] | outcome [11] | Potency [12]
